# phage Ecoli inh: E. coli growth loss with phage present. growth absorbance. inhibition, % at 11.9 µM. actives 0.26% (n = 360,000). AID 651602; in the data active means inhibition above about 11%
# AddAB inh: less growth of phage-infected E. coli with AddAB; E. coli expressing H. pylori AddAB, absorbance growth; inhibition, % at 11.9 µM; actives 0.29% (n = 330,000); in the data active means inhibition above about 12%;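 further: 0% = vehicle wells of infected cells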
# E coli growth-1: reduces bacterial viability in AddAB counter-screen. E. coli V3065 growth, OD600 absorbance, 18 h. inhibition, % at 11.9 µM. actives 0.27% (n = 330,000). AID 449728;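 active means inhibition above the campaign's mean inhibition across all tested compounds plus 3 SD, cut at about 9.9% in these data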;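 further: uninfected addAB+ strain grown without phage in ampicillin broth; 0% = DMSO wells and 100% = ciprofloxacin 0.95 µg/ml wells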
# Tat export inh: E. coli Tat transport inhibition; E. coli MC4100 TorA-mCherry Tat export, fluorescence; inhibition, % at 10 µM; actives 0.036% (n = 340,000); AID 488895;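 active means mean replicate inhibition at least 50% and at least half of replicates individually reaching 50%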;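 further: exported cargo escapes ClpAP degradation while cytoplasmic cargo is degraded and loses fluorescence; 0% = median of neutral control wells and 100% = median of NaSCN control wells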
# E coli growth-2: blocks Escherichia coli growth; OD600, 23 h; active compounds read low; OD600 absorbance (no concentration beside the values); actives 0.21% (n = 330,000);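 active means OD600 absorbance below the run mean of sample wells minus 3.6 SD, in any replicate, cut at about 0.56 in these data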
# Numbers without * were called inactive; i = inactive; / = no result given; ! = a repeat was not active. Only some compounds are listed: those with a hit (about 0.51% of all), similar ones and a draw of the others.
SMILES,phage Ecoli inh,AddAB inh,E coli growth-1,Tat export inh,E coli growth-2
CCn1cc(C(=O)OCC(=O)Nc2c(C)cccc2C)c(=O)c2ccc(C)nc21,4,3,4,-1,0.49*
CNCC(Cc1ccccc1)NCC(CC1CCCCC1)NCCCc1ccccc1 (centres undefined),/,/,/,/,0.47*
CCc1ccc2c(COC(=O)C3CC(=O)N(CCc4ccccc4)C3)cc(=O)oc2c1 (centres undefined),2,/,/,63*,0.68
Cc1ccc(C(=O)ON=Cc2ccc(N3CCCCC3)c([N+](=O)[O-])c2)cc1,/,/,/,/,0.7
Cc1ccc(-n2[nH]c(C)c(C=Nc3ccc(S(=O)(=O)Nc4nccs4)cc3)c2=O)c(C)c1,/,13*,6,/,0.61
CCOC(=O)c1sc(NC(=O)Nc2ccccc2)cc1C,11,9,6,-11,0.53*
CCCOc1ccc(C(=O)NC(=S)N2CCN(c3ncc4c(=O)c(C(=O)O)cn(CC)c4n3)CC2)cc1,3,/,/,/,/
Nc1nc(Nc2ccccc2)nc2ccccc12,2,1,-3,1,0.53*
CC1c2cccc(O)c2C(O)=C2C(=O)[C@]3(O)C(O)=C(C(N)=O)C(=O)C(N(C)C)C3C(O)C21 (some centres undefined),/,/,/,/,0.065*
CCOC(=O)c1[nH]c2ccccc2c1NC(C)=O,6,-3,-3,-6,0.73
CC[C@@H](C)[C@@H]1CN([C@@H](CN2CCC[C@H]2CN2C(N)=NC[C@H]2CC(C)C)C(C)C)C(=N)N1CCc1ccc(Cl)c(Cl)c1,5,8,6,31,0.13*
O=c1c(Br)ccc(Br)cc1Br,7,/,/,6,0.52*
CCC(=O)NC(=S)NNC(=O)c1ccc(OC)cc1,-6,-1,1,12,0.46*
CC12CCC(C(=O)N(CSC(=S)NN=Cc3ccccc3)C1=O)C2(C)C (centres undefined),/,/,/,/,0.65
O=c1c(O)c(-c2ccccc2)oc2cc(O)cc(O)c12,7,6,3,7,0.69
CCN1/C(=C/c2ccc3cc(C)cc(C)c3[n+]2CC)Sc2cc(C)ccc21,11,/,/,-2,0.12*
O=C(CNc1ccccc1)NN=Cc1ccc([N+](=O)[O-])o1,/,/,/,/,0.49*
O=C(C1=C[C@H](c2ccccc2)C[C@H](OCc2ccc(CO)cc2)O1)N1CCOCC1,1,1,1,-2,0.65*
CNS(=O)(=O)c1ccc(NC(=O)Nc2cccc(F)c2)cc1,5,10,7,-7,0.51*
COc1cccc(NC(=O)CN(C)C(=O)CC2CCCCC2)c1,-1,/,/,2,0.68
CCC(=O)NC(c1cccs1)c1cc(Cl)c2ccccc2c1O (centres undefined),2,4,1,1,0.69
CC(=O)NC(c1cc(Cl)c2cccnc2c1O)C(C)C (centres undefined),8,4,-1,0,0.67
CC(=O)OCc1c(COC(C)=O)[n+](=O)c2ccccc2n1[O-],10,9,6,-10,0.47*
CO[C@H]1C=CO[C@@]2(C)Oc3c(C)c(O)c4c(O)c(c5c(c4c3C2=O)NC2(CCN(CC(C)C)CC2)N=5)=NC(=O)C(C)=CC=C[C@H](C)[C@H](O)[C@@H](C)[C@@H](O)[C@@H](C)[C@H](OC(C)=O)[C@@H]1C,/,100*,102*,/,/
Cn1nnnc1SCC1=C(C(=O)O)N2C(=O)[C@@H](NC(=O)[C@H](O)c3ccccc3)[C@H]2SC1,/,-2,-1,-9,/
SMILES,phage Ecoli inh,AddAB inh,E coli growth-1,Tat export inh,E coli growth-2
Cc1ccc(C=NNC(=O)CSc2nnc(-c3ccccc3)n2-c2ccc(Cl)cc2)o1,/,/,/,/,0.69
CCn1cc(C(=O)O)c(=O)c2cc(F)c(N3CCN(S(=O)(=O)c4ccc(Br)cc4)CC3)cc21,/,8,0,/,/
Oc1ccccc1Nc1nc(NCc2ccco2)c2ccccc2n1,3,2,0,-2,/
COc1ccc(NC(=O)CSc2ccc(-c3ccccn3)nn2)cc1OC,9,1,1,6,0.68
CC(=O)OCC1=C(C(=O)O)N2C(=O)[C@@H](NC(=O)CSc3ccncc3)[C@H]2SC1,6,/,/,-8,0.22*
Nc1nc2ccccc2n1Cc1ccc(Cl)c(Cl)c1,-2,3,3,13,0.44*
CCC[C@@H](CN1CCC[C@H]1CN1C(N)=NC[C@H]1CC(C)C)N1C[C@@H](Cc2ccccc2)N(CCCC2CCCC2)C1=N,1,4,3,12,0.27*
Cc1noc(C)c1COC(=O)c1cccc(S(=O)(=O)N2CCOCC2)c1,2,3,2,53*,0.7
O=[N+]([O-])c1cccc(SSc2cccc([N+](=O)[O-])c2)c1,2,/,/,3,0.54*
O=C(Nc1ccccc1C(=O)NN=Cc1ccco1)c1ccccc1Cl,/,/,/,/,0.65
CN1/C(=C/c2cc[n+](C)c3ccccc23)C=Cc2ccccc21,/,/,/,-161,0.34*
O=C(Nc1ccccc1)Nc1cccc(Cl)c1,10,5,5,-4,0.5*
Cc1cc(C)nc(NS(=O)(=O)c2ccc(NC(=O)Cn3c(=O)oc4ccccc43)cc2)n1,3,0,-2,-9,0.71
CCCCCCCCCCCCN1[C@@H](CC(=O)O)c2cc(C(F)(F)F)ccc2S1(=O)=O,5,2,0,52*,/
C#CCOCCOCCOCCNc1nc(N2CCN(C(=O)C(CCCCN)n3cc(C(N)CC(N)=O)nn3)CC2)nc(N2CCN(C(=O)C(C(C)O)n3cc(C(N)CCCCN)nn3)CC2)n1 (centres undefined),/,/,/,/,0.69
CCOc1ccc(CNc2ccc3c(c2)nc(C)n3C)cc1,2,2,-1,7,0.69
CC(CCc1ccccc1)NC(=O)C(Cc1ccccc1)NC(N)=O (centres undefined),4,2,1,-3,0.53*
COc1ccc(CNc2ccc3c(c2)nc(C)n3C)cc1OC,0,-2,13*,-2,0.65
NCCC(=O)NCCc1cnc[nH]1,2,-1,1,-7,0.68
COc1cc(C=NNC(=O)c2ccccn2)ccc1OC(=O)c1cccs1,/,/,/,/,0.64
S=C(NCc1ccccc1)NCc1ccc(CNC(=S)NCc2ccccc2)cc1,2,2,0,-7,0.69
CCC[C@@H](CN1CCC[C@H]1CN1C(N)=NC[C@@H]1Cc1ccccc1)N1C[C@@H](Cc2ccccc2)N(CCc2ccc(Cl)c(Cl)c2)C1=N,4,2,3,2,/
O=C(Nc1ccc(Cc2ccncc2)cc1)c1cccc([N+](=O)[O-])c1,3,2,2,5,0.67
O=c1[nH]cnc2c1ncn2[C@@H]1C[C@@H](O)[C@H](CO)O1,1,2,-2,-13,0.61
COc1cc(NC(=O)CC(C)=NNC(=O)c2ccccn2)c(OC)cc1Cl,/,/,/,/,0.65
Nc1cccc([N+](=O)[O-])c1,-2,2,3,-9,0.65
CC(CC(=O)Nc1ccc(N(C)C)cc1)=NNC(=O)c1ccc([N+](=O)[O-])cc1Cl,/,/,/,/,0.74
Oc1c(CN2CCc3ccccc3C2)cc(Cl)c2cccnc12,/,11,0,0,0.43*
C=CCNC(=S)N1CCC(C(=O)c2ccc(OC)cc2)CC1,2,3,-1,6,0.7
